Test results reported in article PMC7862700, “An all-to-all approach to the identification of sequence-specific readers for epigenetic DNA modifications on cytosine”.

Target: T1, ERF (Homo sapiens, UniProt P50548 1-548)
T1 sequence: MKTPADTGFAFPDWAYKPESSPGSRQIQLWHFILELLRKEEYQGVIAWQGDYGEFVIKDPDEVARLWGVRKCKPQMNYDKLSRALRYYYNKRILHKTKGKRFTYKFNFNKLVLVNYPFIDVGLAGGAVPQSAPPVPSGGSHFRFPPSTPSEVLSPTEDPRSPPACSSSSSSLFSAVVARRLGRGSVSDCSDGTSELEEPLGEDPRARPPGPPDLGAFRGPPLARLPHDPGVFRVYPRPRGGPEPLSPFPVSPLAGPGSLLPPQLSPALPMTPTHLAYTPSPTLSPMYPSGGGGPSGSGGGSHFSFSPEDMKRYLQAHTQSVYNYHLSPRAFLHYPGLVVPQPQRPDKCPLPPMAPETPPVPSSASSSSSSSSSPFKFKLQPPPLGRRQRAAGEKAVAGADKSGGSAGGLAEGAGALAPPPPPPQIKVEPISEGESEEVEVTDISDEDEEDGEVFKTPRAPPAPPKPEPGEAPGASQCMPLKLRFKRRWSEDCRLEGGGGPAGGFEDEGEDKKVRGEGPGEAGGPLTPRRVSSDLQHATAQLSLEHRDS
Assay: DAPPL (digital affinity profiling via proximity ligation, sequencing); 10 mM Tris-HCl pH 7.5, 50 mM NaCl, 1 mM DTT, 4% glycerol, room temperature, 30 min; GST-TFs on glutathione beads, 16-mer random dsDNA library, 0.1% formaldehyde crosslink after washing; high values mean tight binding
Details: protein: recombinant; tags: N-terminal GST; dsDNA, one strand shown
In short: (§1)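 Binding signal is each hexamer's read frequency for a factor divided by its frequency in the tag-only sample. The factors were GST-fused human transcription factors from yeast, captured on glutathione beads, DNA-barcoded and pooled with that sample. Pools were incubated with 200 nmole of a random double-stranded 16-mer DNA library in Tris/NaCl/DTT/glycerol buffer at room temperature for 30 min, then washed, crosslinked with 0.1% formaldehyde, proximity-ligated with BsaI/T4 ligase (1 h, 37 °C), PCR-amplified and sequenced on an Illumina NextSeq500.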

Row | Sequence | binding signal
1 | ACCTTT | 1.52 fold enrichment (6-mer frequency, TF over GST control)
2 | ATAAAA | 1.13 fold enrichment (6-mer frequency, TF over GST control)
3 | CTTATA | 1.29 fold enrichment (6-mer frequency, TF over GST control)
4 | TTCATG | 1.22 fold enrichment (6-mer frequency, TF over GST control)
5 | AAACCC | 1.28 fold enrichment (6-mer frequency, TF over GST control)
6 | AAATAT | 1.25 fold enrichment (6-mer frequency, TF over GST control)
7 | CCTGGA | 1.32 fold enrichment (6-mer frequency, TF over GST control)
8 | ATCTTC | 1.45 fold enrichment (6-mer frequency, TF over GST control)
9 | CTGAAC | 1.33 fold enrichment (6-mer frequency, TF over GST control)
10 | TTTGAT | 1.21 fold enrichment (6-mer frequency, TF over GST control)
11 | CCTAGC | 1.26 fold enrichment (6-mer frequency, TF over GST control)
12 | TCCATT | 1.23 fold enrichment (6-mer frequency, TF over GST control)
13 | CCTTGG | 1.23 fold enrichment (6-mer frequency, TF over GST control)
14 | TTTTAA | 1.37 fold enrichment (6-mer frequency, TF over GST control)
15 | AATTGT | 1.36 fold enrichment (6-mer frequency, TF over GST control)
16 | TCTGGC | 1.31 fold enrichment (6-mer frequency, TF over GST control)
17 | ATGGCC | 1.27 fold enrichment (6-mer frequency, TF over GST control)
18 | GCGACT | 1.43 fold enrichment (6-mer frequency, TF over GST control)
19 | ATATCT | 1.23 fold enrichment (6-mer frequency, TF over GST control)
20 | TCCCCC | 1.45 fold enrichment (6-mer frequency, TF over GST control)

Row | Sequence | binding signal
21 | TCATTC | 1.15 fold enrichment (6-mer frequency, TF over GST control)
22 | TACCCT | 1.28 fold enrichment (6-mer frequency, TF over GST control)
23 | TAAGAA | 1.11 fold enrichment (6-mer frequency, TF over GST control)
24 | GATATA | 1.15 fold enrichment (6-mer frequency, TF over GST control)
25 | TGTTAT | 1.47 fold enrichment (6-mer frequency, TF over GST control)
26 | CCTACG | 1.37 fold enrichment (6-mer frequency, TF over GST control)
27 | ACTACG | 1.34 fold enrichment (6-mer frequency, TF over GST control)
28 | TCCAAG | 1.03 fold enrichment (6-mer frequency, TF over GST control)
29 | AACTGC | 1.22 fold enrichment (6-mer frequency, TF over GST control)
30 | ATTACA | 1.16 fold enrichment (6-mer frequency, TF over GST control)
31 | TAATTC | 1.29 fold enrichment (6-mer frequency, TF over GST control)
32 | TGCTCC | 1.42 fold enrichment (6-mer frequency, TF over GST control)
33 | AAATTG | 1.3 fold enrichment (6-mer frequency, TF over GST control)
34 | TATCCT | 1.67 fold enrichment (6-mer frequency, TF over GST control)
35 | CCGAAC | 1.23 fold enrichment (6-mer frequency, TF over GST control)
36 | CATACT | 1.3 fold enrichment (6-mer frequency, TF over GST control)
37 | TTTCCG | 3.3 fold enrichment (6-mer frequency, TF over GST control)
38 | CCCATA | 1.19 fold enrichment (6-mer frequency, TF over GST control)
39 | AGCTAC | 1.25 fold enrichment (6-mer frequency, TF over GST control)
40 | ATCCCT | 1.33 fold enrichment (6-mer frequency, TF over GST control)

Target: T2, ETV3L (Homo sapiens, UniProt Q6ZN32 1-361)
T2 sequence: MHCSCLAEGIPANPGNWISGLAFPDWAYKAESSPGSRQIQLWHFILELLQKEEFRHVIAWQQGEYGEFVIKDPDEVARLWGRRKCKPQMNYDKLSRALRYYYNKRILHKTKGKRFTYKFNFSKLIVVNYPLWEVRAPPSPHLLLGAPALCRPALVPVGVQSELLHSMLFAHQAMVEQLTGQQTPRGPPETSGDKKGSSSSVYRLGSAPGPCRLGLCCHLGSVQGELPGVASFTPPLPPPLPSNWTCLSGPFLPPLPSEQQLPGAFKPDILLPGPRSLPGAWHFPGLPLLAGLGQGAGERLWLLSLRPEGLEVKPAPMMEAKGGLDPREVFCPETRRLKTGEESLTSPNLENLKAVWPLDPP
Assay: as above
Details: protein: recombinant; tags: N-terminal GST; dsDNA, one strand shown
In short: as §1

Row | Sequence | binding signal
41 | ACCTTT | 1.41 fold enrichment (6-mer frequency, TF over GST control)
42 | ATAAAA | 1.15 fold enrichment (6-mer frequency, TF over GST control)
43 | CTTATA | 1.35 fold enrichment (6-mer frequency, TF over GST control)
44 | TTCATG | 1.33 fold enrichment (6-mer frequency, TF over GST control)
45 | AAACCC | 1.29 fold enrichment (6-mer frequency, TF over GST control)
46 | AAATAT | 1.32 fold enrichment (6-mer frequency, TF over GST control)
47 | CCTGGA | 1.49 fold enrichment (6-mer frequency, TF over GST control)
48 | ATCTTC | 1.63 fold enrichment (6-mer frequency, TF over GST control)
49 | CTGAAC | 1.3 fold enrichment (6-mer frequency, TF over GST control)
50 | TTTGAT | 1.28 fold enrichment (6-mer frequency, TF over GST control)
51 | CCTAGC | 1.09 fold enrichment (6-mer frequency, TF over GST control)
52 | TCCATT | 1.22 fold enrichment (6-mer frequency, TF over GST control)
53 | CCTTGG | 1.3 fold enrichment (6-mer frequency, TF over GST control)
54 | TTTTAA | 1.28 fold enrichment (6-mer frequency, TF over GST control)
55 | AATTGT | 1.29 fold enrichment (6-mer frequency, TF over GST control)
56 | TCTGGC | 1.11 fold enrichment (6-mer frequency, TF over GST control)
57 | ATGGCC | 1.32 fold enrichment (6-mer frequency, TF over GST control)
58 | GCGACT | 1.17 fold enrichment (6-mer frequency, TF over GST control)
59 | ATATCT | 1.21 fold enrichment (6-mer frequency, TF over GST control)
60 | TCCCCC | 1.43 fold enrichment (6-mer frequency, TF over GST control)

Row | Sequence | binding signal
61 | TCATTC | 1.28 fold enrichment (6-mer frequency, TF over GST control)
62 | TACCCT | 1.18 fold enrichment (6-mer frequency, TF over GST control)
63 | TAAGAA | 1.09 fold enrichment (6-mer frequency, TF over GST control)
64 | GATATA | 1.18 fold enrichment (6-mer frequency, TF over GST control)
65 | TGTTAT | 1.49 fold enrichment (6-mer frequency, TF over GST control)
66 | CCTACG | 1.59 fold enrichment (6-mer frequency, TF over GST control)
67 | ACTACG | 1.31 fold enrichment (6-mer frequency, TF over GST control)
68 | TCCAAG | 1.06 fold enrichment (6-mer frequency, TF over GST control)
69 | AACTGC | 1.37 fold enrichment (6-mer frequency, TF over GST control)
70 | ATTACA | 1.1 fold enrichment (6-mer frequency, TF over GST control)
71 | TAATTC | 1.38 fold enrichment (6-mer frequency, TF over GST control)
72 | TGCTCC | 1.45 fold enrichment (6-mer frequency, TF over GST control)
73 | AAATTG | 1.29 fold enrichment (6-mer frequency, TF over GST control)
74 | TATCCT | 1.82 fold enrichment (6-mer frequency, TF over GST control)
75 | CCGAAC | 1.27 fold enrichment (6-mer frequency, TF over GST control)
76 | CATACT | 1.33 fold enrichment (6-mer frequency, TF over GST control)
77 | TTTCCG | 3.52 fold enrichment (6-mer frequency, TF over GST control)
78 | CCCATA | 1.34 fold enrichment (6-mer frequency, TF over GST control)
79 | AGCTAC | 1.14 fold enrichment (6-mer frequency, TF over GST control)
80 | ATCCCT | 1.35 fold enrichment (6-mer frequency, TF over GST control)

Target: T3, ETS2 (Homo sapiens, UniProt P15036 1-469)
T3 sequence: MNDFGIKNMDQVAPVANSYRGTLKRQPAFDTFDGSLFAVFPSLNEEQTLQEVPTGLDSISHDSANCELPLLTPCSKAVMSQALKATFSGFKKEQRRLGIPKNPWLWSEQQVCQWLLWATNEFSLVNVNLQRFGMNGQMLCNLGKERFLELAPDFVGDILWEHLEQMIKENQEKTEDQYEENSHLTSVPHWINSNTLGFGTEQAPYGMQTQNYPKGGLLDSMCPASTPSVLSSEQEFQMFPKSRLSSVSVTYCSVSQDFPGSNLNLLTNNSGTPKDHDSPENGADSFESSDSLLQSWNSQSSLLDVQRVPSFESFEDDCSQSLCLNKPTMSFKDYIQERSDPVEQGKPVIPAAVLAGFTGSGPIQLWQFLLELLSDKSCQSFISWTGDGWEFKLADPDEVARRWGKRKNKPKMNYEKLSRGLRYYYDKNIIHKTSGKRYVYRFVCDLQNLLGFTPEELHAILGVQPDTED
Assay: as above
Details: protein: recombinant; tags: N-terminal GST; dsDNA, one strand shown
In short: as §1

Row | Sequence | binding signal
81 | ACCTTT | 1.48 fold enrichment (6-mer frequency, TF over GST control)
82 | ATAAAA | 1.17 fold enrichment (6-mer frequency, TF over GST control)
83 | CTTATA | 1.41 fold enrichment (6-mer frequency, TF over GST control)
84 | TTCATG | 1.33 fold enrichment (6-mer frequency, TF over GST control)
85 | AAACCC | 1.26 fold enrichment (6-mer frequency, TF over GST control)
86 | AAATAT | 1.37 fold enrichment (6-mer frequency, TF over GST control)
87 | CCTGGA | 1.52 fold enrichment (6-mer frequency, TF over GST control)
88 | ATCTTC | 1.6 fold enrichment (6-mer frequency, TF over GST control)
89 | CTGAAC | 1.32 fold enrichment (6-mer frequency, TF over GST control)
90 | TTTGAT | 1.26 fold enrichment (6-mer frequency, TF over GST control)
91 | CCTAGC | 1.11 fold enrichment (6-mer frequency, TF over GST control)
92 | TCCATT | 1.28 fold enrichment (6-mer frequency, TF over GST control)
93 | CCTTGG | 1.25 fold enrichment (6-mer frequency, TF over GST control)
94 | TTTTAA | 1.28 fold enrichment (6-mer frequency, TF over GST control)
95 | AATTGT | 1.31 fold enrichment (6-mer frequency, TF over GST control)
96 | TCTGGC | 1.21 fold enrichment (6-mer frequency, TF over GST control)
97 | ATGGCC | 1.37 fold enrichment (6-mer frequency, TF over GST control)
98 | GCGACT | 1.15 fold enrichment (6-mer frequency, TF over GST control)
99 | ATATCT | 1.17 fold enrichment (6-mer frequency, TF over GST control)
100 | TCCCCC | 1.42 fold enrichment (6-mer frequency, TF over GST control)
